From PubChem
Mtb MenB inh: inhibitors of Mycobacterium tuberculosis MenB enzyme; AID 540299; inhibition, % (no concentration beside the values); hit rate 0.43% among 100,000; MenB enzyme assay, absorbance read-out; in the data active = inhibition above about 21%, passing the limit was not always enough
AID504770: E. coli YBA685 growth inhibition, screen for V. cholerae RctB inhibitors; E. coli YBA685 rctB-dependent plasmid, OD600 growth, 3 h; stronger effect = lower value; z-score (test concentration not listed); hit rate 0.27% among 130,000; AID 504770; in the data active = z-score below about -2, passing the limit was not always enough
Polio RdRp inh: inhibitors of poliovirus RNA polymerase binding and polymerization; hit rate 0.66% among 150,000; % elongation, % (compound at 16.7 µg/mL); poliovirus polymerase elongation, fluorescence polarization; stronger effect = lower value; P03300; in the data active = % elongation below about 90%
Target sequence (P03300 1749-2209 limits assumed): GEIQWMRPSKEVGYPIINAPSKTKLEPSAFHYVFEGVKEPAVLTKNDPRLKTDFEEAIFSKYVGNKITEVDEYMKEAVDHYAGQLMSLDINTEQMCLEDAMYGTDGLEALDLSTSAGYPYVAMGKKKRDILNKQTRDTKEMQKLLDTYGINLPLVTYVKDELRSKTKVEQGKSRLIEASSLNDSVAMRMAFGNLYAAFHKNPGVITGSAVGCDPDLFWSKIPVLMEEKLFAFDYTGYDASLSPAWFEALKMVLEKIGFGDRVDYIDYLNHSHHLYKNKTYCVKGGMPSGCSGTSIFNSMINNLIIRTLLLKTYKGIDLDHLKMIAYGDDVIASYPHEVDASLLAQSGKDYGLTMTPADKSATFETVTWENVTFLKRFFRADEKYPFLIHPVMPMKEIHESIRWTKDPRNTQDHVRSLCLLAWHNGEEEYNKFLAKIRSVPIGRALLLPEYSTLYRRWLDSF
Mtb MbtI inh: inhibitors of Mycobacterium tuberculosis siderophore enzyme MbtI; P9WFX0; inhibition, % (concentration not given with the values); hit rate 0.89% among 100,000; purified MbtI enzyme, fluorescence intensity read-out; in the data active = inhibition mostly above about 56%, no sharp cut-off; inactive = mostly below about 77%
Active calls of the source: *. Hits are enriched below; roughly 1.4% of the tested compounds scored in any of these assays.

How did CCC(C(=O)NCC1CCCO1)c1ccccc1 (stereo not drawn) do in these assays?
Mtb MenB inh: 6; AID504770: 0.3; Polio RdRp inh: 109

How did COC(=O)C1=C(C)NC(=O)C1(NS(=O)(=O)c1ccc(C)cc1)C(F)(F)F (stereo not drawn) do in these assays?
Mtb MenB inh: 3; AID504770: -0.1; Polio RdRp inh: 99; Mtb MbtI inh: -2

How did O=C(O)c1ccc2c(c1)ncn2C1CCCCC1 do in these assays?
Mtb MenB inh: 1; AID504770: 0.8; Polio RdRp inh: 104; Mtb MbtI inh: -6

What do the screens show for `COC(=O)c1c(NC(=O)CCCOc2cccc(C)c2)sc2c1CCC2`?
Polio RdRp inh: 101

Results for Cn1cc(P(=S)(N2CCOCC2)N2CCOCC2)cc1P(=S)(N1CCOCC1)N1CCOCC1 ?
Mtb MenB inh: -29; AID504770: 1.7; Polio RdRp inh: 100; Mtb MbtI inh: 23

What do the screens show for `Cc1nn(CC(=O)C23CC4CC(CC(C4)C2)C3)c(=O)c(C#N)c1C`?
Mtb MenB inh: -8; AID504770: -0.55; Polio RdRp inh: 100; Mtb MbtI inh: 4

What do the screens show for `CCN(CC)P1(=S)N(c2ccccc2)N=C2C=C(C)c3ccccc3N21` (stereo not drawn)?
Mtb MenB inh: -63; AID504770: 0.7; Polio RdRp inh: 68*; Mtb MbtI inh: 91

What do the screens show for `CC1CCN(CC(O)c2ccc3cc[nH]c3c2)CC1` (stereo not drawn)?
AID504770: -0.25

Results for O=C1N/C(=N\Nc2ccccc2)S/C1=C\c1ccccc1 ?
Mtb MenB inh: -36; AID504770: -0.45; Polio RdRp inh: 108; Mtb MbtI inh: 80*

Results for CCOC(=O)Cn1cnc2sc(C(=O)OCC)c(C)c2c1=O ?
Mtb MenB inh: 48*; AID504770: -0.7; Polio RdRp inh: 102; Mtb MbtI inh: 16

How did O=C(Nc1ccc2nc(C3CC3)n(Cc3ccccc3)c(=O)c2c1)C1CC1 do in these assays?
Mtb MenB inh: 33*; AID504770: -0.7; Polio RdRp inh: 101; Mtb MbtI inh: 10

How did Cc1ccc(NC(=O)CSc2nc(C)cc(C)c2C#N)cc1 do in these assays?
Mtb MenB inh: 40*; AID504770: 1; Polio RdRp inh: 98; Mtb MbtI inh: 3

What do the screens show for `Cc1cn(CCC(=O)Nc2nn(C)c3ccccc23)c2ccccc12`?
AID504770: -0.4

What do the screens show for `CCOc1cc(S(=O)(=O)NCCc2ccc(OC)c(OC)c2)c(OCC)cc1-n1cnnn1`?
Mtb MenB inh: 44*; AID504770: 1.9; Polio RdRp inh: 103; Mtb MbtI inh: -18

How did CCn1ncc(Cl)c(Cl)c1=O do in these assays?
Mtb MenB inh: -13; AID504770: -1; Polio RdRp inh: 77*

Results for Cc1cc2c(NC(=O)COCC(=O)O)cccc2nn1 ?
Mtb MenB inh: 8; AID504770: 0.1; Polio RdRp inh: 65*; Mtb MbtI inh: 2

How did CCN(C(=O)COc1ccccc1C(N)=O)c1ccccc1 do in these assays?
Mtb MenB inh: -21; AID504770: -0.15; Polio RdRp inh: 101; Mtb MbtI inh: -4

Results for COC(=O)c1cn(CC(=O)NC2CCCCCC2)c2ccccc12 ?
Mtb MenB inh: 31*; AID504770: 0.65; Polio RdRp inh: 100; Mtb MbtI inh: -1

Results for CCCCS(=O)(=O)Nc1ccc(C)cn1 ?
Mtb MenB inh: 0; AID504770: 0.55; Polio RdRp inh: 83*; Mtb MbtI inh: 101

What do the screens show for `Cc1ccc(CSCc2ccc(C(=O)NCCc3ccccc3)o2)cc1`?
Mtb MenB inh: -1; AID504770: -0.2; Polio RdRp inh: 104; Mtb MbtI inh: -2

Results for O=C1NC(=O)C(c2ccccc2)N1 (stereo not drawn) ?
Mtb MenB inh: -2; AID504770: -1.1; Polio RdRp inh: 106; Mtb MbtI inh: -3

How did COc1ccc([C@H]2[C@@H](C(=O)O)c3ccccc3C(=O)N2Cc2ccc3c(c2)OCO3)cc1 do in these assays?
Mtb MenB inh: 6; AID504770: 0; Polio RdRp inh: 38*; Mtb MbtI inh: 4

What do the screens show for `CC(=O)NC1=CC(=O)c2nonc2C1=O`?
AID504770: -9.2*; Mtb MbtI inh: 47

What do the screens show for `Oc1ccccc1C1=CC(c2ccccc2)=Nc2ccccc2N1`?
AID504770: -0.75

How did CC1=NN(c2ccccc2)C(=O)C1=C1SCCS1 do in these assays?
Mtb MenB inh: 9; AID504770: -0.1; Polio RdRp inh: 102; Mtb MbtI inh: 11

How did O=C(NCc1ccccc1)c1ccco1 do in these assays?
Mtb MenB inh: -18; AID504770: -1.4; Polio RdRp inh: 103; Mtb MbtI inh: -18

How did COc1nc(Nc2ccc(C)cc2)nc(NC2CCCC2)n1 do in these assays?
Mtb MenB inh: 5; AID504770: 0; Polio RdRp inh: 101; Mtb MbtI inh: -9

How did CCOc1cccc(CNCCN2CCOCC2)c1 do in these assays?
Mtb MenB inh: -46; AID504770: 0.35; Polio RdRp inh: 97; Mtb MbtI inh: -2

How did O=C(O)/C=C/c1ccsc1 do in these assays?
Mtb MenB inh: -5; AID504770: -0.45; Polio RdRp inh: 95; Mtb MbtI inh: 3

Results for CN1CCCN(Cn2nc3ccccn3c2=S)CC1 ?
Mtb MenB inh: -8; AID504770: 0.95; Polio RdRp inh: 15*; Mtb MbtI inh: 48

What do the screens show for `Oc1ccc(NC(=S)Nc2ccc(O)cc2)cc1`?
Mtb MenB inh: -4; AID504770: -0.1; Polio RdRp inh: 106; Mtb MbtI inh: -4

Results for NN=C(c1ccccc1)c1ccccc1 ?
Mtb MenB inh: 1; AID504770: -0.75; Polio RdRp inh: 101; Mtb MbtI inh: 19

Results for COc1ccc(CSc2cccc3cccnc23)cc1 ?
AID504770: -0.55; Polio RdRp inh: 105; Mtb MbtI inh: 33

How did CCn1c(SCC(=O)Nc2ccc(C)c(C)c2)nnc1-c1nonc1NC(C)=O do in these assays?
Polio RdRp inh: 113

What do the screens show for `COC(=O)c1c(NC(=S)Nn2cnnc2)sc2c1CCC(C)C2` (stereo not drawn)?
Mtb MenB inh: -15; AID504770: -0.2; Polio RdRp inh: 99; Mtb MbtI inh: 85*

What do the screens show for `CC(C)c1ccc(S(=O)(=O)/N=C2/C=C(Sc3ncn[nH]3)C(=O)c3ccccc32)cc1`?
Mtb MenB inh: 8; AID504770: 0.4; Polio RdRp inh: 66*; Mtb MbtI inh: 88

What do the screens show for `CCCn1c2c(c(O)c(C(=O)Nc3ccccc3F)c1=O)CCCC2`?
Mtb MenB inh: 48*; AID504770: -0.45; Polio RdRp inh: 101; Mtb MbtI inh: -3

Results for COc1ccc(CCNc2nc(C)nc3c2nnn3Cc2ccccc2)cc1OC ?
Mtb MenB inh: 39*; AID504770: -0.1; Polio RdRp inh: 100; Mtb MbtI inh: -3

Results for O=C(CSc1nnc(Cc2ccccc2)o1)N(c1ccccc1)c1ccccc1 ?
Mtb MenB inh: 33; AID504770: 0.05; Polio RdRp inh: 98; Mtb MbtI inh: 75*
